“And” between values parts separate entries of the source, which are not always exact repeats. Equal values may be shown once.
Assays:
Assay type in all cases: functional
[1] = biological target: Solute carrier family 2, facilitated glucose transporter member 1 (Homo sapiens) (UniProt P11166); assay: ST_JUDE_LEISH: Cytotoxicity at 2uM final concentration against transgenic Leishmania Mexicana promastigotes LmGLUT1 that are glucose transport deficient and complemented with the human glucose transporter GLUT1. Activity is measured by DNA content using SYBR green in vitro
[2] = biological target: Hexose transporter 1 (Plasmodium falciparum) (UniProt O97467); assay: ST_JUDE_LEISH: Cytotoxicity at 2uM final concentration against transgenic Leishmania Mexicana promastigotes LmPfHT that are glucose transport deficient and complemented with the Plasmodium falciparum hexose transporter. Activity is measured by DNA content using SYBR green in vitro
[3] = biological target: Glucose transporter (Leishmania mexicana) (UniProt O61059); assay: ST_JUDE_LEISH: Cytotoxicity at 2uM final concentration against transgenic Leishmania Mexicana promastigotes LmGT2 that are glucose transport deficient and complemented with the L. Mexicana glucose transporter 2. Activity is measured by DNA content using SYBR green in vitro

Chain of Solute carrier family 2, facilitated glucose transporter member 1 (Homo sapiens) (P11166 whole entry): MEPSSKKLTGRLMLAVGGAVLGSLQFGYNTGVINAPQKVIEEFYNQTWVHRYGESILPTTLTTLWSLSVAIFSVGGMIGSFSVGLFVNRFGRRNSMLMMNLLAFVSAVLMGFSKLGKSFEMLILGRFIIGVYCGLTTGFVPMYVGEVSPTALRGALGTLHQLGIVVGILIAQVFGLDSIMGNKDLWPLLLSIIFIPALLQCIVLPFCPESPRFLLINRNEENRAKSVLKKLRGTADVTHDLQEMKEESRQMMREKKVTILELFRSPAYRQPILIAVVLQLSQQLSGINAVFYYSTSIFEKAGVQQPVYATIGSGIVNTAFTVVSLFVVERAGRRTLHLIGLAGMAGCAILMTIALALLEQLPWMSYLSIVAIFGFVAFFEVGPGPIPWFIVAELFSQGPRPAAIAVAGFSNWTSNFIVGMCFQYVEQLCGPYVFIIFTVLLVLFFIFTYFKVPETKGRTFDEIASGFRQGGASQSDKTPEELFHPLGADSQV

Structure (SMILES)	inhibition [1]	inhibition [2]	inhibition [3]
CCCCCCCCNCC(O)c1ccc(Cl)c(Cl)c1 (stereo unspecified)	2.51%	3.44%	1.24%
O=C(NCCC1CCN(CCc2c[nH]c3ccccc23)CC1)Nc1ccc(Cl)c(Cl)c1	3.67%	2.49%	3%
O=C(/C=C/c1ccc(Cl)c(Cl)c1)NCCCCCN1C2CCC1CC(c1c[nH]c3ccc(O)cc13)C2 (stereo unspecified)	0.54% and -0.84%	2.4% and -2.77%	-3.07% and -2.2%
O=C(Nc1ccc(Oc2ccccc2)cc1)N1CCC(CN2CCC(c3c[nH]c4ccccc34)CC2)CC1	1.64%	2.58%	-1.12%
CNCC(O)c1cc(Cl)c(Cl)cc1C (stereo unspecified)	1.72%	0.44%	-1.56%
O=C(/C=C/c1ccc(Cl)c(Cl)c1)NCC1CCC(N2CCC(c3c[nH]c4ccccc34)CC2)CC1 (stereo unspecified)	5.53%	11.2%	0.18%
N#Cc1ccc(N(CC(=O)NCCc2ccc(F)cc2)CC2CC2)c2ccccc12	-0.35%	-0.59%	1.47%
O=C(CC1CCCC1)N(CC1CCN(Cc2ccc(C(F)(F)F)cc2)CC1)c1ccc(N2CCOCC2)c(F)c1	13.5%	10.9%	14%
COc1ccc(-c2ccccc2)cc1NC(=S)NC1CCC(CN2CCC(c3c[nH]c4ccccc34)CC2)CC1 (stereo unspecified)	3.8% and 4.09%	2.57% and 3.78%	0.72% and 3.03%
OC(CNCc1ccccc1OC(F)F)c1cccc(C(F)(F)F)c1 (stereo unspecified)	1.52%	1.17%	1.62%
S=C(Nc1ccc2c(c1)OCCO2)NC1CCC(CN2CCC(c3c[nH]c4ccccc34)CC2)CC1 (stereo unspecified)	0.68% and -2.92%	-3.08% and -1.27%	4.46% and -3.36%
CC(C)(C)c1cc(/C=C/C(=O)NC2CCC(CN3CCC(c4c[nH]c5ccccc45)CC3)CC2)cc(C(C)(C)C)c1O (stereo unspecified)	2.87% and 2.94%	0.49% and 5.11%	-0.51% and 1.19%
